# PubChem BioAssay (EPA / NIEHS)
# Results filed as inconclusive are left out. Calls of active or inactive are those of the source. Rule for the calls, unless noted: active = hit-call score of the fitted dose curve at least 0.9, where 1 is the maximum; inconclusive = response in the unintended direction; inactive = score below 0.9.
# Legend:
# [1] = read-out: solute carrier (SLC22A6), SLC22A6 (gene 9356); test: LTEA_HepaRG_SLC22A6: Life Technologies and Expression Analysis (LTEA) Assay for solute carrier (SLC22A6) using HepaRG (AID 2283653; active = hit-call score of the fitted dose curve at least 0.9, where 1 is the maximum; inactive = score below 0.9); settings: mRNA level, 48 h; actives raise or lower the signal
# In short: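 Differentiated human HepaRG cells were exposed for 48 h in serum-free induction medium to eight concentrations (top 100 uM, half-log steps, 0.5% DMSO), in duplicate. SLC22A6 mRNA was quantified by qRT-PCR, normalised to ACTB, GAPDH and POLR2A, and fitted bidirectionally against DMSO.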
# [2] = Tanguay_ZF_120hpf_TRUN_legacy: (Legacy) Oregon State University Tanguay Lab 120 Hour Post-fertilization zebrafish Assay for Truncated Body (AID 2283655)
# In short: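 Tropical 5D wild-type embryos, dechorionated with pronase at 4 hpf, were placed singly in wells at 6 hpf and statically exposed at 28C until 120 hpf, final DMSO 0.64%. Truncated body was scored present/absent by brightfield microscopy.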
# [3] = Tanguay_ZF_120hpf_NC_legacy: (Legacy) Oregon State University Tanguay Lab 120 Hour Post-fertilization zebrafish Assay for Notochord and Tail Malformation (AID 2283656)
# In short: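 Dechorionated 5D zebrafish, 1/well from 6 hpf; static exposure to 120 hpf, 28C, sealed, dark; final DMSO 0.64% v/v. NC scored binary (present/absent); dead embryos not scored. Fit vs DMSO baseline, gain direction.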
# [4] = read-out: solute carrier (SLC10A1), SLC10A1 (gene 6554); test: LTEA_HepaRG_SLC10A1: Life Technologies and Expression Analysis (LTEA) Assay for solute carrier (SLC10A1) using HepaRG (AID 2283657; active = hit-call score of the fitted dose curve at least 0.9, where 1 is the maximum; inactive = score below 0.9); settings: mRNA level, 48 h; actives raise or lower the signal
# In short: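 Differentiated HepaRG cells were plated 48 h, then exposed in serum-free induction medium for 48 h to 8 concentrations (top 100 uM, half-log steps, 0.5% DMSO). SLC10A1 mRNA was quantified by qRT-PCR normalized to ACTB, GAPDH, POLR2A; bidirectional fit versus DMSO.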
# [5] = read-out: matrix metalloproteinase-1 (MMP1), MMP1 (gene 4312); test: LTEA_HepaRG_MMP1: Life Technologies and Expression Analysis (LTEA) Assay for matrix metalloproteinase-1 (MMP1) using HepaRG (AID 2283658; active = hit-call score of the fitted dose curve at least 0.9, where 1 is the maximum; inactive = score below 0.9); settings: mRNA level, 48 h; actives raise or lower the signal
# In short: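 Differentiated HepaRG cells, plated 48 h then switched to serum-free induction medium, were exposed in duplicate for 48 h to eight half-log concentrations up to 100 uM in 0.5% DMSO; MMP1 mRNA measured by qRT-PCR, normalized to ACTB, GAPDH, POLR2A.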
# [6] = Tanguay_ZF_120hpf_TR_legacy: (Legacy) Oregon State University Tanguay Lab 120 Hour Post-fertilization zebrafish Assay for Touch Response (AID 2283667)
# In short: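 Tropical 5D wild-type zebrafish embryos were exposed statically in sealed, foil-covered plates at 28C until 120 hpf, with 0.64% (vol/vol) final DMSO. Touch response was scored as present or absent; embryos that died were not scored.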
# [7] = read-out: Cytochrome P450 (CYP24A1_1), CYP24A1 (gene 1591); test: LTEA_HepaRG_CYP24A1_1: Life Technologies and Expression Analysis (LTEA) Assay for Cytochrome P450 (CYP24A1_1) using HepaRG (AID 2283671; active = hit-call score of the fitted dose curve at least 0.9, where 1 is the maximum; inactive = score below 0.9); settings: mRNA level, 48 h; actives raise or lower the signal
# In short: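 HepaRG, 48 h exposure, 8-pt half-log series from 100 uM in 0.5% DMSO, duplicates. Readout: TaqMan qRT-PCR of CYP24A1 mRNA, housekeeping-normalized (ACTB/GAPDH/POLR2A). Bidirectional curve fit vs DMSO baseline.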
# [8] = Tanguay_ZF_120hpf_SWIM_legacy: (Legacy) Oregon State University Tanguay Lab 120 Hour Post-fertilization zebrafish Assay for Swim Bladder Malformation (AID 2283654);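 note: swim bladder malformation in each larva scored yes or no under brightfield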
# In short: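 Dechorionated Tropical 5D wild-type embryos, placed singly from 6 hpf, were statically exposed at 28C to 120 hpf with 0.64% DMSO final; swim bladder malformation was scored present/absent by brightfield microscopy, gain of signal relative to DMSO controls.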
# [9] = tested on: Thyroperoxidase (TPO), gene 54314; test: CCTE_Simmons_AUR_rTPO: CCTE's Amplex UltraRed Assay for Thyroperoxidase (TPO) Inhibition, Simmons Lab (AID 2283662);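 for AC50: potency for loss of signal meaning inhibition of peroxidase activity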
# In short: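 Cell-free peroxidase activity assay using rat thyroid gland microsomes with excess H2O2 (300 uM) and 25 uM Amplex UltraRed. Compounds tested from 5 nM to 87.5 uM; fluorescence measured after 30 min at 37C, analysed relative to DMSO baseline.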
smiles,measurement,setting,value
Clc1ccc(Cl)cc1,outcome,[1],inactive
same,outcome,[2],inactive
same,outcome,[3],inactive
same,outcome,[4],inactive
same,outcome,[5],inactive
same,outcome,[6],inactive
same,outcome,[7],inactive
C[C@]12CCC(=O)C=C1CC[C@@H]1[C@@H]2CC[C@]2(C)C(=O)CC[C@@H]12,outcome,[8],inactive
same,outcome,[2],inactive
same,outcome,[3],inactive
same,outcome,[9],inactive
same,AC50,[6],26.8 µM (active)
CCOP(=S)(OCC)SCSC(C)(C)C,outcome,[3],inactive
same,AC50,[9],8.68 µM (active)
same,outcome,[6],inactive
O=C(NC(=O)c1cc(F)c(F)cc1Cl)Nc1cc(F)ccc1N1CCC(C(=O)O)CC1,outcome,[2],inactive
same,outcome,[3],inactive
same,outcome,[6],inactive
CC(C)C(=O)OCC(C)(C)C(OC(=O)C(C)C)C(C)C (centres undefined),outcome,[2],inactive
same,outcome,[3],inactive
same,outcome,[6],inactive
Cc1cc(O)ccc1Cl,outcome,[2],inactive
same,outcome,[3],inactive
same,outcome,[6],inactive
c1cc2ccc3cccc4ccc(c1)c2c34,outcome,[2],inactive
same,outcome,[3],inactive
same,outcome,[6],inactive
Sc1ccccc1,outcome,[9],inactive
CCC(C)c1cc([N+](=O)[O-])cc([N+](=O)[O-])c1O (centres undefined),outcome,[2],inactive
same,outcome,[3],inactive
same,outcome,[6],inactive
Cc1cc2c3c(c1)C(c1ccccc1)=N[C@@H](NC(=O)c1ccncc1)C(=O)N3CC2,outcome,[2],inactive
same,outcome,[3],inactive
same,outcome,[6],inactive
O=S(=O)(O)C(F)(F)C(F)(F)C(F)(F)C(F)(F)C(F)(F)C(F)(F)F,outcome,[2],inactive
same,outcome,[3],inactive
same,AC50,[6],25.9 µM (active)
Cc1ccccc1O,outcome,[2],inactive
same,outcome,[3],inactive
same,outcome,[6],inactive
O=NN(c1ccccc1)c1ccccc1,outcome,[3],inactive
same,outcome,[6],inactive
Nc1ccc(-c2ccc(N)cc2)cc1,outcome,[2],inactive
same,outcome,[3],inactive
same,outcome,[6],inactive
CCOCCOC(C)=O,outcome,[2],inactive
same,outcome,[3],inactive
same,outcome,[6],inactive
c1ccc(-c2ccccc2)cc1,outcome,[2],inactive
same,outcome,[9],inactive
same,outcome,[6],inactive
ClC1=C(Cl)[C@]2(Cl)[C@@H]3[C@@H](Cl)[C@H]4O[C@H]4[C@@H]3C1(Cl)C2(Cl)Cl,outcome,[2],inactive
same,outcome,[3],inactive
same,outcome,[6],inactive
